The text below walks through data of PubChem BioAssay AID434989 (The Scripps Research Institute Molecular Screening Center, 2010).

In all, about 330,000 compounds went through this assay and about 1,400 (0.42%) were called active. The list comes from a sample in which actives are over-represented; it also holds similar structures and randomly drawn compounds. Values without a mark were called inactive.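 The calls were made as follows: active = inhibition above its plate's threshold, mean inhibition of all tested compounds on the plate plus 3 SD (cut at about 37% in these data); inactive = the rest.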

The assay deals with Orexin/Hypocretin receptor type 1 (Homo sapiens) (UniProt O43613). The assay can be described thus: OX1R (HCRTR1) antagonists, primary screen, fluorescence, CHO/OX1R cells, Fluo-8 calcium, orexin A (AID 434989).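 Also: 0% = orexin A challenge wells and 100% = SB-334867-A antagonist wells.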 To be noted: Fluo-8 calcium fluorescence, at 5 µM, stronger effect = higher value.
Chain of Orexin/Hypocretin receptor type 1 (Homo sapiens) (O43613 whole entry, looked up): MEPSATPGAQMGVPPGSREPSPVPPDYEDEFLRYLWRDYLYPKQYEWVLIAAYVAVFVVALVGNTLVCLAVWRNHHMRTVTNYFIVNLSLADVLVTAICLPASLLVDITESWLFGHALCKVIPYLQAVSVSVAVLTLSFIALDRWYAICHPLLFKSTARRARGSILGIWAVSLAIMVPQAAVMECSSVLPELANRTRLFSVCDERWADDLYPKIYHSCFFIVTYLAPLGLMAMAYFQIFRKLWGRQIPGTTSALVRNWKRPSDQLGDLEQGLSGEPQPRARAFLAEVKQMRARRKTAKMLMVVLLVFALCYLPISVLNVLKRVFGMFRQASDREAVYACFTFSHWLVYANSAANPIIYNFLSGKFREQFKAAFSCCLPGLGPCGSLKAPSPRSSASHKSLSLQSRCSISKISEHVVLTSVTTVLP
With `COc1ccc(CCNC(=O)c2cc3sccc3n2C)cc1OC`, the inhibition is -27.4%.

As to `O=C(O)c1ccc2c3c(cccc13)C(=O)N(OS(=O)(=O)c1ccccc1)C2=O`, the inhibition is -7.84%. In the case of `N#CC(=C1SC=CS1)c1nc(-c2ccccc2)cs1`, the inhibition was 89.5% (active).

`COc1cccc(-c2sc3ccc(OC)cc3c2-c2ccc(OCCN3CCCCC3)cc2)c1`: the inhibition is 29.6%.

On to `COC(=O)[C@]1(Cc2ccccc2)N[C@H](CN(C)S(=O)(=O)c2ccc(OC(F)(F)F)cc2)[C@@H]2C(=O)N(Cc3ccccc3)C(=O)[C@@H]21`, for which the inhibition was -14.3%. The same measure for `CCN(C(=O)COC(=O)CCC(=O)c1cccs1)C1CCCCC1`: -13.9%.

For the molecule `CCOC(=O)CC1C(=O)NCCN1c1nc2c(C)cccn2c(=O)c1/C=C1\SC(=S)N(C(C)CC)C1=O` (centres undefined), the inhibition was 78.6% (active). The same measure for `Cc1ccc([C@@H]2CC=C(C(=O)O)[C@H](c3cccc(Cl)c3)N2S(=O)(=O)c2ccc(C)cc2)cc1`: 10.8%. The same measure for `COc1cc(NC(=O)COC(=O)c2ccc([N+](=O)[O-])s2)cc(OC)c1OC`: -20.3%; for `O=[N+]([O-])c1c(NCCO)cc(Sc2nc3ccccc3s2)c2nonc12`: 59.3% (active). Under `CCn1c(COc2cccc(OC)c2)nnc1SCC(=O)N1CCOCC1` stands -6.58%; under `CCOC(=O)COn1c(=O)c(-c2ccc(OCC)cc2)[n+]([O-])c2ccccc21`, -31.8%. For `CC(=O)c1ccc(NC(=S)NC(=O)CC(C)C)cc1`, the inhibition is 3.22%. Regarding `CN(C)C(=O)CCc1ccc2c3c([nH]c2c1)[C@]1(C)[C@@H](C(=O)N2CCOCC2)C[C@H](CC(=O)NCCc2ccccn2)C(=O)N1CC3`, the inhibition was -9.61%. The same measure for `CCOc1ccc(N2CC(C(=O)NCCN3C(=O)S/C(=C\c4cccnc4)C3=O)CC2=O)cc1` (centres undefined): -17.9%; for `CCNC(=S)N1CCN(S(=O)(=O)c2ccc(Cl)s2)CC1`: -8.33%; for `C[C@]12c3[nH]c4ccc(Cl)cc4c3CCN1C(=O)[C@@H](CC(=O)NCCCn1ccnc1)C[C@@H]2C(=O)N1CCOCC1`: -3.04%. Turning to `Oc1c(Cl)cc(Cl)c(Cl)c1Cc1c(O)c(Cl)cc(Cl)c1Cl`, the inhibition was 42.3% (active). Consider `CC(C)N(C(=O)[C@H]1C[C@H](CC(=O)NCCC2=CCCCC2)C(=O)N2CCc3c([nH]c4cc(CCC(=O)N(C)C)ccc34)[C@]12C)C(C)C`, for which the inhibition is -35.9%. The same measure for `Cc1cc(-c2ccc(C)c(S(=O)(=O)Nc3ccc(S(N)(=O)=O)cc3)c2)on1`: 15.6%; for `COC(=O)c1sc(-c2ccc(C(C)(C)C)cc2)cc1NC(=O)/C=C/C(=O)O`: 55.5% (active). In the case of `CCn1c(=S)[nH]c2cc(S(=O)(=O)N3CCOCC3)ccc21`, the inhibition is -24.1%. Under `O=C(CNC(=O)c1ccccc1)Oc1ccc([N+](=O)[O-])cc1` stands -4.15%; under `O=C(Nc1cccc(Br)c1)c1ccc2snnc2c1`, -1.56%. Take `CC[C@]12c3[nH]c4ccc(OC)cc4c3CCN1C(=O)C(CC(=O)NCCN1CCOCC1)C[C@@H]2C(=O)N1CCN(C(=O)C2CC2)CC1` (some centres undefined): the inhibition was -6.98%. Under `CCCC(=O)NC(Nc1ccccc1OC)C(Cl)(Cl)Cl` (centres undefined) stands -0.68%; under `COc1ccccc1CNC(=O)c1ccc(Cl)c(S(=O)(=O)N2CCCC2)c1`, -20%.

Take `O=C1N[C@H](Cc2c[nH]c3ccccc23)COC(=O)[C@H](Cc2ccc(F)cc2)C/C=C\C[C@H]1CC(=O)N(CCO)Cc1ccccc1`: the inhibition is -2.05%. In the case of `CCN(CC(=O)Nc1ccccc1OC)C(=O)CC1CC2CCC1C2` (centres undefined), the inhibition is -19.5%. Take `Nc1nc(COC(=O)CCC(=O)c2ccc(Cl)cc2)nc(Nc2ccccc2)n1`: the inhibition is 67.8% (active). Under `C=CCn1c(SCC(=O)NCc2ccccc2)nnc1-c1cc(Br)ccc1O` stands -7.43%. Take `CCOC(=O)Cn1c(-c2cccnc2Cl)nc2ccccc21`: the inhibition is -7.78%. As for `O=C(Nc1cc(S(=O)(=O)N2CCOCC2)ccc1N1CCOCC1)c1c(F)cccc1Cl`, the inhibition is -20%.

As to `N#Cc1nc(-c2cccc3ccccc23)oc1N`, the inhibition is 56% (active). `Cc1cc(N2C(=O)C(O)=C(C(=O)c3ccc(C)o3)C2c2ccc(OCc3ccccc3)cc2)no1` (centres undefined): the inhibition is -19.8%. Under `CC(C)(C)OC(=O)C[C@@H]1C/C=C\C[C@@H](CC(=O)N[C@H](CO)Cc2ccccc2)C(=O)NCCOC1=O` stands 2.53%; under `O=C(NC(Cc1c[nH]c2ccccc12)C(=O)N/N=C/c1ccc(Br)cc1)c1cccs1` (centres undefined), 52.5% (active); under `COc1ccccc1NC(=O)CCCc1c[nH]c2ccccc12`, -3.22%.

For the molecule `COC(=O)[C@@]1(C)[C@H]2C(=O)N(Cc3ccccc3)C(=O)[C@H]2[C@H]2CN=C(SCC3CC3)N21`, the inhibition is -26.2%.

Turning to `CC(=O)c1ccc(-c2ccc(Cn3c(C)nc4cc(N)c(C)nc43)cc2)cc1`, the inhibition is -25.1%. For the molecule `CCN(CC(=O)Nc1ccccc1OC)C(=O)Cn1cnc2ccccc2c1=O`, the inhibition is -15.9%. For `Cc1ccc(C)c(S(=O)(=O)N2CCN(c3ncnc4sccc34)CC2)c1`, the inhibition is 51.7% (active). The same measure for `CCC(C(=O)NCc1ccc(OC)cc1)n1nc(C)n2c(cc3occc32)c1=O` (centres undefined): -43.4%. In the case of `CN(C)C(=O)CCc1ccc2c3c([nH]c2c1)[C@]1(C)[C@@H](C(=O)N2CCCCC2)C[C@H](CC(=O)NCCC2=CCCCC2)C(=O)N1CC3`, the inhibition is -30.3%.

In the case of `O=C1[C@@H](c2ccccc2)[C@@H](c2ccccc2)N1c1cccnc1`, the inhibition was 42.8%. With `CN(C(=O)CN(CCO)CC(=O)N(C)C(C)(C)Cc1ccccc1)C(C)(C)Cc1ccccc1`, the inhibition is 68.2% (active).

On to `CCN(C[C@H]1N[C@@](CC)(C(=O)OC)[C@H]2C(=O)N(Cc3ccccc3)C(=O)[C@@H]12)S(=O)(=O)c1ccccc1`, for which the inhibition is -23.9%.

Turning to `O=C1C=C(c2ccc(Cl)cc2)C(=O)N1Nc1ccccc1`, the inhibition is 53.2% (active).

Consider `CN(C(=O)c1cccc(NC(=O)Cc2ccc([N+](=O)[O-])cc2)c1)C1CCC1`, for which the inhibition was -24%.

As to `O=C(COC(=O)Cc1ccc([N+](=O)[O-])cc1)NC1CCCCCC1`, the inhibition is -29.4%. Take `O=C(CSc1nnc(-c2ccncc2)o1)Nc1cccc(Cl)c1`: the inhibition is -0.1%.

For the molecule `S=c1[nH]nc(-c2cc(-c3ccccc3)n[nH]2)n1/N=C/c1c2ccccc2cc2ccccc12`, the inhibition is 44.8% (active).

As to `CCN(CC)c1ccc(/C=N/NC(=O)c2cnccn2)c(O)c1`, the inhibition is 48.7% (active).

Turning to `CN(C(=O)c1cccc(NC(=O)Cc2cccc([N+](=O)[O-])c2)c1)C1CCCCC1`, the inhibition is -12.3%. `Cn1nccc1C(=O)NC1CCCc2c1cnn2-c1ccccc1F` (centres undefined): the inhibition is 8.33%. The same measure for `CCN(CC)C(=O)[C@H]1CC(CC(=O)NCc2ccco2)C(=O)N2CCc3c([nH]c4ccccc34)[C@]12C` (some centres undefined): -11.1%. Under `COc1ccc(-c2sc3ccc(OC)cc3c2C#Cc2ccccn2)cc1` stands -20.1%. Under `CCOc1ccc(CCNC(=O)C(CC)n2nc(C)n3c(cc4sccc43)c2=O)cc1OCC` (centres undefined) stands 64.5% (active); under `CC(NC(=O)COC(=O)Cn1cc(C(F)(F)F)ccc1=O)c1ccccc1` (centres undefined), -5.69%. With `Cc1ccc(NC(=O)COC(=O)C2CC2)cc1S(=O)(=O)N1CCOCC1`, the inhibition was 0.29%.

In the case of `O=C(NN=C1CCC(=NNC(=O)c2cccnc2)CC1)c1cccnc1`, the inhibition was -6.2%. For the molecule `C=CCOc1cccc(C2C(C(=O)c3ccc(C)o3)=C(O)C(=O)N2c2nnc(C)s2)c1` (centres undefined), the inhibition was 51% (active). Turning to `Cc1c(CN2CC[C@@H](N3CCN(c4ccccn4)CC3)[C@H](O)C2)[nH]c2ccc(F)cc12`, the inhibition is -18.8%. Take `CC(=O)N1CCCc2cc(S(=O)(=O)N3CCCC(C(=O)N4CCN(c5cccc(Cl)c5)CC4)C3)ccc21` (centres undefined): the inhibition was 72.6% (active). The same measure for `O=C(Nc1ccc(NC(=O)c2ccco2)c(Cl)c1)c1cccc([N+](=O)[O-])c1`: -19.9%; for `CC(NC(=O)COC(=O)CCC(=O)c1ccc(Cl)cc1)c1ccccc1` (centres undefined): -2.79%; for `COc1cccc(C(=O)OCC(=O)c2[nH]c(C)c(C(C)=O)c2C)c1`: 11%. The same measure for `O=C(N/N=C/c1c(Cl)[nH]c2ccccc12)c1sc2ccccc2c1Cl`: 92.7% (active); for `CC(C)CC1NC(=O)c2cc(Cl)ccc2-n2c1nc1ccccc1c2=O` (centres undefined): -24.4%.

With `COc1cc(OC)c(C(=O)NNC(=O)c2ccccc2-n2cccc2)cc1OC`, the inhibition was -4.23%. Under `CCC(C(=O)OCC(=O)Nc1ccc(C(=O)Nc2ccc(OC)cc2)cc1)c1ccccc1` (centres undefined) stands -0.08%; under `O=C1/C(=C\c2ccsc2)NC(=S)N1c1ccccc1`, -19.5%.

In the case of `O=C1c2ccccc2C(=O)N1c1cccc2ccccc12`, the inhibition is -17%.

Take `Cc1ccc(O)c(NC(=S)NC(=O)COc2ccc(Br)cc2)c1`: the inhibition was 78.4% (active).

With `Cc1ccc(NC(=O)c2ccc(Cl)nc2)cc1S(=O)(=O)N1CCOCC1`, the inhibition is -13.6%. Under `CCOC(=O)N1CCN(C(=O)C2CCN(S(=O)(=O)c3cc(Cl)ccc3OCC)CC2)CC1` stands -21.5%; under `O=C(Cc1ccc(Cl)c(Cl)c1)Nc1ccc(SC(F)F)cc1`, -12.3%. The same measure for `CCOC(=O)C1CCN(c2ncnc3c2oc2ccc(Br)cc23)CC1`: -11.1%; for `C=CCn1c(SCC(=O)Nc2nc3ccccc3s2)nnc1-c1ccccc1O`: 68% (active); for `CCCCNC(=O)C(C)N(CCN(C)C)C(=O)CCCN1C(=O)NC(c2ccc(Cl)cc2)C(C(=O)OCc2ccccc2)=C1C` (centres undefined): -28.8%. Under `CC(NC(=O)COC(=O)c1ccc2ccccc2n1)c1ccccc1` (centres undefined) stands -14.8%; under `S=C(NCC1COc2ccccc2O1)Nc1ccc(Br)cc1` (centres undefined), 15.9%. In the case of `CC(C)(C)c1ccc(/C=C/C(=O)Nc2ncccn2)cc1`, the inhibition is -7.7%.

Consider `CCN(CC)CCCNC(=O)CCc1ccccc1`, for which the inhibition was -15%. Under `COc1ccc(CNC(=O)CNC(=O)c2sc3ccccc3c2Cl)cc1OC` stands -23.5%. With `Cc1ccc(S(=O)(=O)N2[C@@H](c3cccc(Cl)c3)C(C(=O)O)=CC[C@H]2c2ccc(Cl)c(Cl)c2)cc1`, the inhibition is 42%. With `COc1cccc(CC(=O)OCC(=O)NCc2ccc3c(c2)OCO3)c1`, the inhibition was -9.44%. `O=C(NCCc1ccco1)c1ccc(OCc2cn3ccccc3n2)cc1`: the inhibition was -20.6%.

In the case of `O=C(O)CC1=C(Nc2ccccc2)C(=O)N(c2ccccc2)C1c1ccc(Cl)cc1` (centres undefined), the inhibition is -21.1%.

By inhibition is commonly meant the change of the read-out against control, counted positive when it falls.
